# Results reported in PubChem BioAssay (NCATS).
# Records with an inconclusive call do not appear. Activity calls are given as the source filed them. Unless noted, the rule behind the calls is not given here.
# Experiments:
# [1] = qHTS profiling for inhibitors of Plasmodium falciparum (3D7) proliferation (AID 743322);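 note: infected erythrocytes exposed to compound for 72 h before lysis; 100% = DMSO vehicle wells and 0% = 0.29 µM artemisinin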; settings: P. falciparum 3D7 proliferation; at 28.7 µM (top of the series)
# In short: (§1)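 Erythrocytes infected with P. falciparum (0.3% parasitemia, 2.5% hematocrit) incubated with compounds 72 h at 37 C, 5% CO2. Lysis with saponin/Triton buffer containing SYBR Green I, overnight at room temperature in the dark; DNA fluorescence (485/535 nm) normalised to 0.29 uM artemisinin and DMSO.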
# [2] = qHTS profiling for inhibitors of Plasmodium falciparum (DD2) proliferation (AID 743323); settings: lower = more inhibition; at 28.7 µM (top of the series)
# In short: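 SYBR Green fluorescence (ex 485, em 535 nm) of lysed cultures gives parasite DNA content; wells normalized to artemisinin (0.29 uM) and DMSO controls. Infected red cells: 0.3% parasitemia, 2.5% hematocrit, 72 h, 37 C.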
# [3] = qHTS profiling for inhibitors of Plasmodium falciparum (HB3) proliferation (AID 743324; active = well fitted curve in the direction sought with a large enough effect; an effect the other way counts as inactive or inconclusive;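 note: 100% = DMSO vehicle wells and 0% = artemisinin-treated control wells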); settings: Plasmodium falciparum HB3 blood-stage proliferation; at 28.7 µM (top of the series)
# In short: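 P. falciparum HB3 grown in erythrocytes (0.3% parasitemia, 2.5% hematocrit final) with compound for 72 h at 37 C, 5% CO2. Parasite DNA detected by SYBR Green after saponin/triton lysis overnight; normalized to 0.29 uM artemisinin and DMSO.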
# [4] = qHTS profiling of the MIPE4 collection as inhibitors of Plasmodium falciparum (3D7) proliferation (AID 743344);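 note: scaled between DMSO vehicle wells and 0.29 µM artemisinin as full inhibition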; settings: P. falciparum 3D7 in erythrocytes, SYBR Green DNA fluorescence, 72 h; at 28.5 µM (top of the series) unless noted
# In short: as §1
# [5] = qHTS profiling of the MIPE4 collection as inhibitors of Plasmodium falciparum (DD2) proliferation (AID 743345); settings: P. falciparum Dd2 in erythrocytes, SYBR Green DNA, 72 h; at 28.5 µM (top of the series) unless noted
# In short: as §1
# [6] = qHTS profiling of the MIPE4 collection as inhibitors of Plasmodium falciparum (DD2) proliferation (Rep 2) (AID 743346); settings: P. falciparum Dd2 in erythrocytes, SYBR Green DNA, 72 h; at 28.5 µM (top of the series) unless noted
# In short: as §1
# [7] = qHTS profiling of the MIPE4 collection as inhibitors of Plasmodium falciparum (HB3) proliferation (AID 743347);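 note: plate controls were DMSO vehicle wells for no effect and artemisinin wells for full effect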; settings: P. falciparum HB3 in erythrocytes, SYBR Green DNA, 72 h; at 28.5 µM (top of the series) unless noted
# In short: as §1
# [8] = High-throughput drug toxicity screening in the BPDCN cell line Cal-1 (AID 1224825); settings: Cal-1 BPDCN cell viability, qHTS; at 45.8 µM (top of the series) unless noted
# In short: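 Exponentially growing Cal-1 cells, 500 per well in phenol red-free RPMI with 10% FBS, were exposed to compounds for 48 h at 37 °C, 5% CO2. Viability was read by CellTiter-Glo luminescence and normalised to DMSO (100%) and 9.2 uM bortezomib (0%).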
# [9] = qHTS assay for measurement of the activity of small molecule inhibitors on Zika virus induced Caspase-3 activity in human iPSC derived neural progenitor cells (hNPCs) (AID 1224857; active = well fitted curve in the direction sought with a large enough effect; an effect the other way counts as inactive or inconclusive; note: % of control where 0% means no effect; nearly all actives have a fitted effect of over 65% in size)
# In short: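 Values are percent inhibition of virus-induced caspase-3/7 signal, scaled between uninfected cells and ZIKV-infected cells. Infection used 2 FFU/cell for 6 h after 1 h compound exposure.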
# [10] = High-throughput drug toxicity screening in the BPDCN cell line Gen2.2 (AID 1224824); settings: Gen2.2 BPDCN cells; at 45.8 µM (top of the series) unless noted;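 note: cells exposed to compounds for 48 h before reading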
# In short: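 Gen2.2 cells, 500 per well in phenol red-free RPMI with 10% FBS, exposed to compounds 48 h at 37 C, 5% CO2; viability by CellTiter-Glo luminescence. Percent activity scaled to DMSO (100%) and 9.2 uM bortezomib final (0%).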
SMILES,remaining parasite growth % (stronger effect = lower value) [1] [%],"activity, percent of control [2] [%]","remaining proliferation (% of control), lower = more inhibition [3] [%]","parasite growth, % of DMSO control [4] [%]","parasite growth remaining, % of DMSO control (lower = more inhibition) [5] [%]","parasite growth, % of control (lower = inhibition) [6] [%]","growth, % of control [7] [%]",viability (% of control) [8] [%],Potency [9],"cell viability, % of control (lower = more cytotoxic) [10] [%]"
CC(C)c1ccccc1Cc1cc(C(=O)Nc2ccc(S(=O)(=O)c3ccccc3C(C)(C)C)cc2)c(O)c(O)c1O,0.404,2.09,-0.184,5.18,6.18,11.2,7.71,14.8,inactive,
CCc1cc2c(cc1N1CCC(N3CCOCC3)CC1)C(C)(C)c1[nH]c3cc(C#N)ccc3c1C2=O,,,,12.5,8.84,33.7,12.5,,inactive,258
CN(C)CC=CC(=O)Nc1cc2c(Nc3ccc(F)c(Cl)c3)ncnc2cc1O[C@H]1CCOC1,-0.281,0.518,0.188,6.72,7.96,9.26,8.85,5.7,inactive,
COc1ccc(F)c(F)c1C(=O)c1cnc(NC2CCN(S(C)(=O)=O)CC2)nc1N,,,,27.7,60.1,26,,,inactive,2.27
CNc1nccc(-c2cccnc2Oc2cc(C(=O)Nc3cccc(C(F)(F)F)c3)ccc2C)n1,5.98,13.8,3.23,,31.1,19.8,7.15,,inactive,13
CCC[C@H](NC(=O)C(C#N)=Cc1cccc(Br)n1)c1ccccc1,26.8,23.2,14.8,11.6,6.9,17.5,4.55,,inactive,15.9
COC(=O)c1ccc2c(C(=Nc3ccc(N(C)C(=O)CN4CCN(C)CC4)cc3)c3ccccc3)c(O)[nH]c2c1,0.245,0.784,0.135,,6.24,13.4,,,inactive,213
Cc1ccc(C(=O)Nc2ccc(CN3CCN(C)CC3)c(C(F)(F)F)c2)cc1C#Cc1cnc2cccnn12,-1.18,0.143,-1.05,6.07,7.34,13,8.37,,inactive,10.5
C=CCn1c(=O)c2cnc(Nc3ccc(N4CCN(C)CC4)cc3)nc2n1-c1cccc(C(C)(C)O)n1,11.1,6.29,,13.4,13.2,21.2,16.5,,inactive,169
Cc1ccc(-c2ncn(-c3ccc(Nc4nccc(-c5cccc(N6CCOCC6)c5)n4)cc3)n2)cn1,3.9,4.15,5.18,5.55,6.69,11.5,8.45,,inactive,5.12
